Assay results as given in PubChem BioAssay AID504580 (NMMLSC, 2011).
Out of some 2,000 compounds screened, fewer than 10 were called active.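 The calls were made as follows: active = compounds that quench the bead-bound fluorescent RNA probe, cutting fluorescence to under half of the solvent control; inactive = the rest.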 A selection follows.

assay: fluorescent RNA aptamer quenching, single concentration, confirmation, artefact control for GRK2 RNA aptamer inhibitor project, biochemical, single point, cherry pick 1, flow cytometry (AID 504580); conditions: Carboxyfluorescein RNA aptamer on beads, at 10 µM, hits give low values;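 also: counterscreen run without GRK2 so only probe quenching by compound is measured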

SMILES | fluorescence response (% of DMSO)
O=C(c1ccc(Cl)cc1)c1ccc(OCC(O)CN2CCCCC2)cc1 (stereo not drawn) | 101% (inactive)
COc1ccc(NC(=O)CN(C)C(=O)c2cc(-c3ccc(C)o3)nc3ccccc23)cc1 | 100% (inactive)
Cc1cc(/C=C2\SC(=O)N(C)C2=O)c(C)n1-c1cccc(C(=O)O)c1 | 96.6% (inactive)
CNS(=O)(=O)c1cccc(C(=O)NCC2CCCCC2)c1 | 101% (inactive)
CCN1/C(=C\c2ccc3ccccc3[n+]2CC)Sc2cc(C)ccc21 | 173% (inactive)
CSc1ccc(/C=C2\NC(=O)NC2=O)cc1 | 95.8% (inactive)
O=C(NCC12CC3CC(C1)CC(CNC(=O)N1CCCC1)(C3)C2)N1CCCC1 | 98.2% (inactive)
Cn1c(=O)[nH]c(=O)c2c1nc(N1CCN(C(c3ccccc3)c3ccccc3)CC1)n2CCO | 98.3% (inactive)
Cc1csc(=O)n1CC(=O)OCC(=O)N(CC(C)C)c1c(N)n(Cc2ccccc2)c(=O)[nH]c1=O | 99.2% (inactive)
Cc1cc(C(=O)NC2CCN(Cc3ccccc3)CC2)n[nH]1 | 96.6% (inactive)
Cn1c(=O)c2c(nc(N3CCOCC3)n2CCNC2=NCCC2)n(C)c1=O | 99.8% (inactive)
CC(=O)N1CC[n+]2c(-c3ccc([N+](=O)[O-])cc3)csc21 | 103% (inactive)
COc1ccc(N2CCN(C(CNS(=O)(=O)c3ccc(C)cc3)c3ccccc3)CC2)cc1 (stereo not drawn) | 98.2% (inactive)
O=C(CCNC(=O)c1ccccc1)NN=Cc1ccc(Br)o1 | 96.6% (inactive)
COc1ccccc1NC(=O)CSc1nc2sc3c(c2c(=O)n1-c1ccccc1)CCN(C)C3 | 94.8% (inactive)
CCCCn1nc(C(=O)OCC(=O)Nc2sccc2C(N)=O)c2ccccc2c1=O | 99.8% (inactive)
CCOC(=O)C(C)n1cnc2scc(-c3ccc(C)c(C)c3)c2c1=O (stereo not drawn) | 95.4% (inactive)
COc1ccc(Nc2nc(-c3cccnc3)nc3ccccc23)cn1 | 101% (inactive)
COC(=O)N/N=C/c1ccc(/C=N/NC(=O)OC)cc1 | 100% (inactive)
COc1ccc(C(=O)NCCNc2ccc([N+](=O)[O-])cn2)cc1 | 99.4% (inactive)
CCN1/C(=C/c2ccc3ccc(C)cc3[n+]2CC)Sc2ccccc21 | 142% (inactive)
O=S(=O)(Nc1ccc(-c2ccc(N3CCOCC3)nn2)cc1)c1cc(Cl)ccc1Cl | 108% (inactive)
CC(=O)c1ccc(OCC(O)CN2CCN(S(=O)(=O)c3cccc(Br)c3)CC2)cc1 (stereo not drawn) | 142% (inactive)
CCOC(=O)C1CCCN(Cc2nc(N)nc(Nc3ccc(C)cc3)n2)C1 (stereo not drawn) | 80% (inactive)
COc1ccc(-n2nc(C(=O)NCC(=O)N3CCCCCC3)c3ccccc3c2=O)cc1Cl | 105% (inactive)
CC(C)Cn1c(CN(Cc2ccccc2)Cc2ccccc2)nc2c1c(=O)n(C)c(=O)n2C | 98% (inactive)

SMILES | fluorescence response (% of DMSO)
CCOCCCNC(=O)C(NC(=O)CNC(=O)c1ccccc1)c1ccc(OC)cc1 (stereo not drawn) | 96% (inactive)
Nc1ccc2nc3c(=O)[nH]c(=S)[nH]c3nc2c1 | 83.9% (inactive)
O=C(NNc1ncnc2c1cnn2-c1ccccc1)c1ccco1 | 97.9% (inactive)
O=C(NC(=O)c1cc(OCC(F)(F)F)ccc1OCC(F)(F)F)Nc1ccccc1 | 103% (inactive)
O=C(Oc1ccc(Br)cc1)c1cccnc1 | 96.7% (inactive)
COc1cc(C(=O)NCc2ccc3c(c2)cc(C)n3C)cc(OC)c1OC | 96.5% (inactive)
Cc1nn(Cc2ccc(F)cc2)c(C)c1NC(=O)c1noc2c1CCc1ccccc1-2 | 97% (inactive)
Cc1ccc(-c2nn(-c3ccccc3)cc2/C=C2\SC(=S)N(CCCCCC(=O)O)C2=O)o1 | 136% (inactive)
COc1ccc(Nc2cc(Sc3ccc(OC)cc3)ncn2)cc1 | 101% (inactive)
Cc1cccc(NC(=O)C2CCCN(C(=O)NCc3ccccc3)C2)c1C (stereo not drawn) | 102% (inactive)
Cc1ccc(N2C(=O)C3N=NN(CC(=O)N4N=C(c5cccc6ccccc56)CC4c4ccccc4)C3C2=O)cc1 (stereo not drawn) | 101% (inactive)
COc1ccc(Cl)cc1NC(=O)CCS(=O)(=O)c1cc2c(cc1C)NC(=O)CO2 | 99.6% (inactive)
CCOc1ccccc1C(=O)NCc1ccco1 | 96% (inactive)
Cc1nc(C(=O)NCc2ccccc2)sc1C1(C)CC(c2cccnc2)=NO1 (stereo not drawn) | 97.1% (inactive)
CCCc1nc2ccccc2c(=O)n1NC(=O)c1c(O)c2ccccc2[nH]c1=O | 101% (inactive)
Cc1nc(Nc2ccccc2F)c2nnn(Cc3ccccc3Cl)c2n1 | 99.8% (inactive)
C/C(=N\Nc1nc2ccccc2[nH]1)c1cccs1 | 92.8% (inactive)
O=C(O)c1ccc2c(c1)C(=O)N(c1ccc(/C=C/C(=O)c3ccccc3)cc1)C2=O | 99.8% (inactive)
CCN1C(=O)[C@H]2[C@@H](c3ccc(-c4ccc(OC)cc4)cc3)N[C@@](Cc3ccccc3)(C(=O)OC)[C@H]2C1=O | 96.4% (inactive)
O=C1C2N=NN(CC(=O)N3N=C(c4cccc5ccccc45)CC3c3ccccc3)C2C(=O)N1c1ccccc1 (stereo not drawn) | 91.2% (inactive)
O=C(Nc1nnc(-c2ccccc2)o1)c1cccc(S(=O)(=O)N2CCOCC2)c1 | 101% (inactive)
O=c1[nH]c(SCc2ccccc2)nnc1-c1ccccc1 | 98.2% (inactive)
CCC(=C/c1sc2ccc3ccccc3c2[n+]1C)/C=C1\Sc2ccc3ccccc3c2N1C | 10.7% (active)
Cc1cc2cc(CNC(=O)c3cccs3)ccc2[nH]1 | 86.2% (inactive)
O=C(c1cc2cc(F)ccc2[nH]1)N1CCN(c2ccc(F)cc2)CC1 | 97.9% (inactive)
Cc1ccc(S(=O)(=O)CCC(=O)Nc2nnc(CC(C)C)s2)cc1 | 99.8% (inactive)

SMILES | fluorescence response (% of DMSO)
COc1cc(C(=O)OCC(=O)N(CC(C)C)C2CCS(=O)(=O)C2)ccc1OCC(C)C (stereo not drawn) | 91.4% (inactive)
Cc1ccccc1CN1CCN(CC(=O)NCc2ccccn2)C1=O | 101% (inactive)
O=C(COc1ccccc1)NCCc1nc2ccccc2[nH]1 | 99.7% (inactive)
COCCCNC(=O)CNC(=O)c1nn(-c2ccc(OC)cc2)c(=O)c2ccccc12 | 96.3% (inactive)
CSc1nc2ccccc2c(=O)n1Cc1ccc(F)cc1 | 100% (inactive)
C=C(C)C(=O)Nc1cccc(C2=NOC3(C2)C[C@H](C(N)=O)N(C(=O)C(c2ccccc2)c2ccccc2)C3)c1 (stereo partly drawn) | 102% (inactive)
CN(Cc1ccccc1)C(=O)c1cccc(C(=O)N(C)Cc2ccccc2)c1 | 101% (inactive)
O=C(NCc1ccccc1Cl)c1ccc2c(=O)n(CC3CCCO3)c(=S)[nH]c2c1 (stereo not drawn) | 95.6% (inactive)
CC(C)CN(C(=O)c1cccc(S(=O)(=O)N2CCCCC2)c1)C1CCS(=O)(=O)C1 (stereo not drawn) | 102% (inactive)
COc1cccc(CN(C)CC(=O)Nc2sc3c(c2C#N)CCC3)c1 | 99.9% (inactive)
CN(CC(=O)Nc1ccc(N2CCOCC2)cc1)CC(=O)Nc1ccccc1[N+](=O)[O-] | 101% (inactive)
Cc1ccc(C(CNC(=O)Nc2cccc(C)c2)N2CCN(C)CC2)cc1 (stereo not drawn) | 98% (inactive)
OC(CN=c1sc2ccccc2n1CC(O)COc1ccccc1)COc1ccccc1 (stereo not drawn) | 95.8% (inactive)
O=C(Nc1ccc(-c2nnc(-c3ccccc3)o2)cc1)c1ccc(Br)o1 | 98.8% (inactive)
COCCn1c(C)cc(C(=O)CN2c3cccc4cccc(c34)S2(=O)=O)c1C | 98% (inactive)
O=C(COC(=O)c1ccc(F)cc1F)Nc1ncccn1 | 95.8% (inactive)
CCOC(=O)c1sc2nc(CSc3ccccc3)[nH]c(=O)c2c1C | 106% (inactive)
C/C(=N\OCC(=O)O)c1ccc(Cl)cc1 | 101% (inactive)
CC(NC(=O)C1CCCN(S(=O)(=O)c2ccc(-n3cnnn3)cc2)C1)c1ccc(F)cc1 (stereo not drawn) | 105% (inactive)
O=C(CCS(=O)(=O)c1ccc(Br)cc1)NCCc1ccc(Cl)cc1 | 102% (inactive)
O=C(c1cnn(-c2ccc(Cl)cc2)c1)c1ccccc1O | 101% (inactive)
Cc1ccccc1-c1nnn(CC(=O)c2ccc(S(=O)(=O)N3CCCC3)cc2)n1 | 96.4% (inactive)
O=C(NCc1ccccc1)c1cccc(NC(=O)C2CCCCC2)c1 | 98% (inactive)
COC(=O)c1ccc(C)c(NC(=O)C2CC(=O)N(C3CCCC(C)C3C)C2)c1 (stereo not drawn) | 94.9% (inactive)
CN/C(=C\[N+](=O)[O-])NCCSCc1csc(CN(C)C)n1 | 99.2% (inactive)
NC(=O)C1CCN(C(=O)c2ccc3c(=O)n(Cc4cccc(Br)c4)c(=S)[nH]c3c2)CC1 | 98.1% (inactive)
